Compound activity from PubChem BioAssay.
FBW7 act – activators of human E3 ligase FBW7; AlphaScreen FBW7–phospho-cyclin E peptide binding, activator screen; AID 1259310; Q969H0; hit rate 0.13% among 650,000; normalized activity (activation), % at 26.1 µM; in the data active = normalized activity above about 1.9%;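 also: purified mutant Fbw7 with reduced substrate affinity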
TEAD-YAP inh – TEAD-YAP interaction inhibition; HEK-TIYL cells, TEAD-Gal4/YAP UAS-luciferase luminescence; inhibition, % at 9.12 µM; hit rate 1.4% among 640,000; AID 1259422; in the data active = inhibition above about 32%
GPR151 activ – human GPR151 activation; hit rate 1% among 650,000; PathHunter beta-arrestin GPR151 cells, luminescence; Q8TDV0; activation, % at 11.2 µM; AID 1508602; in the data active = activation above about 4.9%
MITF primary – blocks human microphthalmia-associated transcription factor | AID 1259374 | hit rate 0.91% among 650,000 | inhibition, % at 2.6 µM | O75030 | AlphaScreen MITF homodimerization, bead proximity signal; in the data active = inhibition above about 50%
GPR151 confirm – confirmation of human GPR151 activators; shares compounds with GPR151 activ; GPR151 PathHunter beta-arrestin cells, luminescence, 90 min; % of EA-reagent control over plate median; activation, % at 11.2 µM; 6,700 tested, under 10 active; AID 1508609;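 active = mean percent activation across replicates above the confirmation screen cutoff of 4.91%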
GPR119 ag – GPR119 activation, counter-screen for GPR151 activators | shares compounds with GPR151 activ | GPR119 PathHunter beta-arrestin cells, luminescence, 90 min; 0 = compound-well median, 100 = enzyme-acceptor control | activation, % at 11.2 µM | hit rate 0.3% among 6,700 | AID 1508611;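 active = mean percent activation in the counterscreen above 29.09%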;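 also: counterscreen on off-target GPR119 to flag nonselective hits from the GPR151 activator screen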
Target sequence (Q8TDV5 whole entry, looked up): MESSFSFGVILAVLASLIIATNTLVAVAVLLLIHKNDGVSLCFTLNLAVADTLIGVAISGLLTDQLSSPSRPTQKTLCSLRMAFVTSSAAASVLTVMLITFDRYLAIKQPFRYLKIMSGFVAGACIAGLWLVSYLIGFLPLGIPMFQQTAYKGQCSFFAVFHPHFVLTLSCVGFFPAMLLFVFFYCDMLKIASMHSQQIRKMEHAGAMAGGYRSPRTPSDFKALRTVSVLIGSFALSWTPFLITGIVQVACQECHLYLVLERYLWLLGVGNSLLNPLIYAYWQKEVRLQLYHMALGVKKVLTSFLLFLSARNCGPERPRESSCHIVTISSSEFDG
Numbers stand for hits. Only some compounds are listed: those with a hit (about 3.5% of all), similar ones and a draw of the others.

`CCOC(=O)N1CCC(NC(=O)c2ccc(CSCc3c(F)cccc3Cl)o2)CC1` gave FBW7 act inactive, TEAD-YAP inh inactive, GPR151 activ 5.3, MITF primary inactive, GPR151 confirm inactive and GPR119 ag inactive.
For COCCn1c(C)cc(C2=NNC(=Nc3ccc(C)cc3)SC2)c1C the results were FBW7 act inactive, TEAD-YAP inh inactive, GPR151 activ inactive and MITF primary inactive.
`Cc1cnc(Nc2ccncn2)nc1NC1CCN(Cc2ccccc2)CC1` gave FBW7 act inactive, TEAD-YAP inh inactive, GPR151 activ inactive and MITF primary inactive.
For Cc1ccc(S(=O)(=O)N2CCC(C(=O)NC(c3ccccc3)c3ccccn3)CC2)cc1 (configuration not stated) the results were FBW7 act inactive, TEAD-YAP inh inactive, GPR151 activ inactive and MITF primary inactive.
`COc1cc(OC)cc(C(=O)NNC(=O)NC2CCCCC2)c1` gave FBW7 act inactive, TEAD-YAP inh inactive, GPR151 activ 7.3, MITF primary inactive, GPR151 confirm inactive and GPR119 ag inactive.
`O=c1[nH]c(O)c(C=Nc2ccc(F)c(F)c2)c(=O)[nH]1` gave FBW7 act inactive, TEAD-YAP inh inactive, GPR151 activ 13, MITF primary inactive, GPR151 confirm inactive and GPR119 ag inactive.
`COc1ccc(CCNS(=O)(=O)c2ccc3c(c2)OCCN3C)cc1OC` gave FBW7 act inactive, TEAD-YAP inh inactive, GPR151 activ 5.2, MITF primary inactive, GPR151 confirm inactive and GPR119 ag inactive.
For COCCN1C(=O)CC(C(=O)OC)C12CCN(C(=O)C1COc3ccccc3O1)CC2 (configuration not stated) the results were FBW7 act inactive, TEAD-YAP inh inactive, GPR151 activ inactive and MITF primary inactive.
Cc1cccc(Nc2nc3nonc3nc2Nc2ccc(I)cc2)c1C was read as FBW7 act inactive, TEAD-YAP inh inactive, GPR151 activ inactive and MITF primary inactive.
CCN(C(=O)CSc1nnc(-c2ccco2)o1)C1CCS(=O)(=O)C1 (configuration not stated) was read as FBW7 act inactive, TEAD-YAP inh inactive, GPR151 activ 12, MITF primary inactive, GPR151 confirm inactive and GPR119 ag inactive.
For c1ccc(CNc2nc(Nc3ccc(N4CCOCC4)cc3)nc3c2ncn3-c2ccsc2)cc1 the results were FBW7 act inactive, TEAD-YAP inh inactive, GPR151 activ inactive and MITF primary inactive.
For O=C1CCC(C(=O)NCc2nnc3n2CCN(Cc2ccccc2C(F)(F)F)CC3)N1 (configuration not stated) the results were FBW7 act inactive, TEAD-YAP inh inactive, GPR151 activ 9.8, MITF primary inactive, GPR151 confirm inactive and GPR119 ag inactive.
`CCc1ccc(NC(=O)CSc2nnc(Cc3cccn3C)n2C)cc1` gave FBW7 act inactive, TEAD-YAP inh inactive, GPR151 activ inactive and MITF primary inactive.
CCOC(=O)c1cccc(NC(=O)c2ccccn2)c1 was read as FBW7 act inactive, TEAD-YAP inh inactive, GPR151 activ inactive and MITF primary inactive.
`CCCC1CCC(c2ccc(-c3ccc(CC)cn3)cc2)CC1` (configuration not stated) gave FBW7 act inactive, TEAD-YAP inh inactive, GPR151 activ inactive and MITF primary inactive.
`COC(=O)c1ccccc1NC(=O)Nc1ccc(Br)cc1Cl` gave FBW7 act inactive, TEAD-YAP inh inactive, GPR151 activ 5.9, MITF primary inactive, GPR151 confirm inactive and GPR119 ag inactive.
Screening COc1ccc2nc(N3CCC(C(=O)N4CCCC4)CC3)sc2c1 returned FBW7 act inactive, TEAD-YAP inh inactive, GPR151 activ 6.9, MITF primary inactive, GPR151 confirm inactive and GPR119 ag inactive.
Screening CCc1ccc(OCCNC(=O)c2ccc(C3SCC(=O)N3Cc3ccccc3)cc2)cc1 (configuration not stated) returned FBW7 act inactive, TEAD-YAP inh inactive, GPR151 activ inactive and MITF primary inactive.
For CCCN1C(=O)/C(=C/c2ccc(O)c(OC)c2)SC1=S the results were FBW7 act inactive, TEAD-YAP inh inactive, GPR151 activ 5.1, MITF primary inactive, GPR151 confirm inactive and GPR119 ag inactive.
For O=C(NC1(C(F)(F)F)NC(=O)N(c2ccc(OC(F)(F)F)cc2)C1=O)c1cccnc1 (configuration not stated) the results were FBW7 act inactive, TEAD-YAP inh inactive, GPR151 activ inactive and MITF primary inactive.
For CC(C)C(=O)Nc1ccc(NC(=O)C(C)C)nc1 the results were FBW7 act inactive, TEAD-YAP inh inactive, GPR151 activ inactive and MITF primary inactive.
Screening CC1(C)CC(N2CCOCC2)=CC(=[N+]2CCOCC2)C1 returned FBW7 act inactive, TEAD-YAP inh inactive, GPR151 activ inactive and MITF primary inactive.
Cc1cccc(C(C)C)c1NC(=O)CCS(=O)(=O)c1ccc2c(c1)SCC(=O)N2 was read as FBW7 act inactive, TEAD-YAP inh inactive, GPR151 activ 5.5, MITF primary inactive, GPR151 confirm inactive and GPR119 ag inactive.
For Cc1cccc(N(Cc2ccccc2F)S(C)(=O)=O)c1 the results were FBW7 act inactive, TEAD-YAP inh inactive, GPR151 activ inactive and MITF primary inactive.
`Cn1cccc1/C=N/NC(=O)c1nc(N)n[nH]1` gave FBW7 act inactive, TEAD-YAP inh inactive, GPR151 activ inactive and MITF primary inactive.
`NS(=O)(=O)c1ccc(NC(=O)CSc2nc3cc(Cl)ccc3s2)cc1` gave FBW7 act inactive, TEAD-YAP inh inactive, GPR151 activ 6.1, MITF primary inactive, GPR151 confirm inactive and GPR119 ag inactive.
Screening CCn1nnnc1SCC(=O)N1CCN(C(=O)c2ccco2)CC1 returned FBW7 act inactive, TEAD-YAP inh inactive, GPR151 activ 5.0, MITF primary inactive, GPR151 confirm inactive and GPR119 ag inactive.
`O=C(CSc1ccc2nnc(-c3ccccn3)n2n1)Nc1nc2ccccc2s1` gave FBW7 act inactive, TEAD-YAP inh inactive, GPR151 activ inactive and MITF primary inactive.
For c1ccc(CCN2CCN(c3ccccc3)CC2)cc1 the results were FBW7 act inactive, TEAD-YAP inh inactive, GPR151 activ 6.9, MITF primary inactive, GPR151 confirm inactive and GPR119 ag inactive.
Screening O=C(CCCn1c(=S)[nH]c2ccccc2c1=O)Nc1cccc2c1CCCC2 returned FBW7 act inactive, TEAD-YAP inh inactive, GPR151 activ 5.5, MITF primary inactive, GPR151 confirm inactive and GPR119 ag inactive.
OC(COCc1ccccc1F)CN1CCN(c2ccccc2)CC1 (configuration not stated) was read as FBW7 act inactive, TEAD-YAP inh inactive, GPR151 activ inactive and MITF primary inactive.
`O=C(O)C1Nc2ccc3ccccc3c2C2C=CCC12` (configuration not stated) gave FBW7 act inactive, TEAD-YAP inh inactive, GPR151 activ inactive and MITF primary inactive.
